From PubChem BioAssay AID624330 (Southern Research Specialized Biocontainment Screening …, 2012)
Hit rate of the full screen: of about 340,000 compounds, about 2,100 (0.62%) were called active.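 The calls were made as follows: active = first-screen hits whose inhibition reached a set limit at any dose in the follow-up dose series; inconclusive = inhibition above the set first-screen limit but never retested; inactive = the rest.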 Only a sample is shown. Potency and affinity values are given separately.

molecular target: Rac GTPase-activating protein 1 (Homo sapiens) (UniProt Q9H0H5); test: blockers of MgcRacGAP-driven Rac1 GTP hydrolysis – biochemical, ADP Hunter fluorescence, primary and confirmatory, confirmation (AID 624330); conditions: MgcRacGAP-stimulated Rac1 GTP hydrolysis, at 30 µM, active compounds read high, GST-tagged Rac1 F28L mutant substrate;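 also: fluorescence reports GDP produced by GAP-driven GTP hydrolysis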
Sequence (Q9H0H5 whole entry, looked up): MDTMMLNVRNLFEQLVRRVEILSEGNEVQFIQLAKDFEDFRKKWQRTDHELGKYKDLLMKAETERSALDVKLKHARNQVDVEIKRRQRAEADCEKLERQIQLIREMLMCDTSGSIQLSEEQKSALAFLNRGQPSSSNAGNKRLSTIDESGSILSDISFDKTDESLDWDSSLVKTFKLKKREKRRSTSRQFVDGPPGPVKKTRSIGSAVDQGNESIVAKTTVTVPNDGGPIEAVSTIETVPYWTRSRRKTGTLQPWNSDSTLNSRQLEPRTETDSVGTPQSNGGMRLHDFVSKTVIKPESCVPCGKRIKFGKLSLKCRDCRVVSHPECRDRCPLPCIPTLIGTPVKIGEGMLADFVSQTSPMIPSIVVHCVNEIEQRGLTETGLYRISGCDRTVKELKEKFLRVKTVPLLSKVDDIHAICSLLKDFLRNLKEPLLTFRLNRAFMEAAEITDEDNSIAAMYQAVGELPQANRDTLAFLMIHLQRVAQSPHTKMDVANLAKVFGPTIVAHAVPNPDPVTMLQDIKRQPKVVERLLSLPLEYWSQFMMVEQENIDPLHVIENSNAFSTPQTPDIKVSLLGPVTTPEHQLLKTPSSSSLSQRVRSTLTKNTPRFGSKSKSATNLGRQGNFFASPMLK

inhibition, inactive:
CCN(Cc1ccncc1)Cc1c(O)ccc2ccccc12 15.9%
CN(C)Cc1c(O)ccc2ccccc12 7.54%
COc1ccc(CN(C)Cc2c(O)ccc3ccccc23)cc1 9.58%
COc1cccc(CN(C)Cc2c(O)ccc3ccccc23)c1 3.54%
COc1ccc(/C(N)=N/OC(=O)Cc2cccs2)cc1 5.03%
CCOC(=O)C(N=Nc1nn[nH]n1)C(C)=O (centres undefined) 14.3%
CC(=O)Nc1c(F)cc(Br)cc1F 7.06%
COCCN(C(=O)c1ccccc1)c1nnc(-c2cccnc2)s1 3.74%
C=CCn1c(=O)/c(=C/c2ccc(Cl)cc2)s/c1=C(/C#N)c1nnc2n1CCCCC2 3.92%
C=CCn1c(=O)/c(=C/c2ccc(Cl)cc2)s/c1=C(\C#N)c1nnc2n1CCCCC2 0.47%
CN1CCN(Cc2nnc(-c3ccccc3)o2)CC1 7.8%
CC1=CC(C2CC(=O)N(c3ccc(C)cc3)C2=O)CC2C(=O)N(c3ccc(C)cc3)C(=O)C12 (centres undefined) 1.51%
Cn1cc(Br)c(-c2cccc(N3C(=O)CC(C)(C)CC3=O)c2)n1 9.36%
Cc1cccc(-n2nc3c(c2NC(=O)CCCl)CSC3)c1 9.59%
Cc1ccc(-n2ncc(C(=O)Nc3cc(Cl)cc(Cl)c3)c2C2CCNCC2)cc1C 10.4%
COc1ccc(CSc2nncn2N)cc1[N+](=O)[O-] 2.61%
CC(=O)c1ccc(NC(=S)N2CCCC(CO)C2)cc1 (centres undefined) 9.07%
OCC1CCCN(C(=S)Nc2ccc(Oc3ccccc3)cc2)C1 (centres undefined) 11.8%
Cc1ccccc1NC(=O)c1cccc2c1C(=O)N(C1CCCCC1)C2 6.92%
COc1cc(Cc2nccc3cc(OC)c(OC)cc23)c(NC(C)=O)cc1OC 8.79%
CCCC(=O)Nc1cc(OC)c(OC)cc1C(=O)O 0.59%
COc1cc(NC(=O)c2cnc(NCc3ccccc3)nc2C)cc(OC)c1OC 10.3%
COc1cc2ccc(NC(C)=O)cc2cc1OC -17.4%
CCOC(=O)[C@@H]1[C@H]2COc3ccccc3[C@@H]2N2C(=O)N(c3cccc(Cl)c3)C(=O)[C@@]12C 7.95%
O=C(CCC(=O)Nc1ccc(F)cc1)N/N=C/c1cccnc1 7.44%
Cc1ccnc(NS(=O)(=O)c2ccc(NC(=O)c3snnc3C)cc2)n1 15.1%
c1ccc2c(c1)CCN(CCCNc1nc3ccccc3n3cnnc13)C2 5.26%
Cc1ccc(S(=O)(=O)Nc2nc(C)cc(NN)n2)cc1 0.61%
COc1cc(C)nc(NS(=O)(=O)c2ccc(C)cc2)n1 5.36%
COC(=O)c1ccsc1NC(=O)c1ccc2c(c1)OCCO2 0.64%
O=C(CCCN=C1NS(=O)(=O)c2ccccc21)OCC(=O)c1ccc(F)cc1 3.32%
Cc1cc(C(F)F)nn1CC(=O)NCc1ccc(Cl)cc1Cl 6.89%
CCCSc1nc2cc(OC)c(OC)cc2c(=N)n1CCCN1CCOCC1 20.6%
COc1cc2[nH]c(=S)n(CCCN3CCOCC3)c(=O)c2cc1OC 12.7%
Fc1cc2[nH]c(=S)[nH]c2c(Br)c1N1CCSCC1 8.85%
O=C(N/N=C/c1cccc(F)c1)c1csc2c1CCCC2 11.6%
Cc1ccc(/C=N/NC(=O)c2csc3c2CCCC3)cc1 7.82%
O=C(N/N=C/c1ccccc1O)c1cccc2ccccc12 11.8%
C/C(=N\NC(=O)c1csc2ccccc12)c1ccc(O)cc1 26.2%
O=C(N/N=C/c1cccc(O)c1)c1csc2ccccc12 -6.14%
O=C(N/N=C/c1ccccc1)c1cccc2ccccc12 7.64%
Cc1cc(S(=O)(=O)N2CC(=O)N(CCc3ccccc3)C(=O)C2)ccc1F 12.6%
CCC(C)N(CCNC(=O)c1ccc2c(c1)NC(=O)c1ccccc1S2)C1CCCCC1 (centres undefined) 3.06%
COc1ccc(C(=O)CN2C(=O)NC3(CCCc4ccccc43)C2=O)c(OC)c1 (centres undefined) 2.84%
CN(C(=O)CSc1nnc(-c2cccc(F)c2)n1N)C1CCS(=O)(=O)C1 (centres undefined) 3.77%
Cc1csc(=O)n1CC(=O)OCC(=O)c1c(N)n(CC(C)C)c(=O)n(C)c1=O -0.27%
Cc1nc2ccccc2n1CC(=O)c1ccccc1 15.2%
Cc1nc2ccccc2c(-c2ccccc2)c1CC(=O)O 5.79%
COc1ccccc1OCC(=O)NCC1CCCN(C(=O)c2cccc(C)c2)C1 (centres undefined) 12.2%
CCN(CC)CCNc1ccc(CO)c2sc3ccccc3c(=O)c12 16.6%
COc1ccc2sc3ccccc3c(=O)c2c1OC 2.12%
O=c1c2ccccc2sc2c(CO)ccc(NCCN3CCCCC3)c12 27.3%
CN(C)CCNc1ccc(Cl)cc1[N+](=O)[O-] -0.93%
CCN(CC)CCNc1ccc(CO)c2oc3cc(Cl)ccc3c(=O)c12 4.45%
CN(C)CCNC(=O)c1cc2sc3ccccc3c2s1 11.4%
Cc1cc(O)cc2c(=O)c3ccccc3sc12 8.36%
CCN(CC)CCNc1ccc(CO)c2oc3ccccc3c(=O)c12 16.8%
Nn1c(SCC(=O)NCCC2=CCCCC2)nnc1C(F)(F)F 9.95%
Cc1cccc(NC(=O)CSc2nnc(C)n2Cc2ccccc2)c1 -8.45%
O=C(NCCc1nc(-c2ccccc2)cs1)c1ccc(Br)cc1 -0.49%
CC(=O)N(Nc1ccccc1)c1ccccc1 -0.89%
COc1ccc(C=C2C=C(C(C)(C)C)C(=O)C(C(C)(C)C)=C2)cc1OC 15.6%
CC(=O)OCCCN1c2ccccc2Nc2nnc(-c3ccccc3)cc21 6.92%
CCCCc1ccc(NC(=O)c2ccc(N(C)S(C)(=O)=O)cc2)cc1 -2.51%
